An excerpt weighted towards active compounds, which were near 12% of everything screened.
AmpC inh detg = qHTS Inhibitors of AmpC Beta-Lactamase (assay with detergent) | P00811 | AmpC hydrolysis of nitrocefin, absorbance 480 nm, 0.01% Triton | Potency, µM (doses to about 114 µM), inactives show at the top dose activity change, negative = inhibition, actives largely listed as inhibitors | hit rate 0.041% among 370,000 | AID 485294, 2010;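 also: 0% = no-compound wells and -100% = no-enzyme wells; nearly all actives have a fitted effect of over 25% in size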
Target sequence (P00811 whole entry, looked up): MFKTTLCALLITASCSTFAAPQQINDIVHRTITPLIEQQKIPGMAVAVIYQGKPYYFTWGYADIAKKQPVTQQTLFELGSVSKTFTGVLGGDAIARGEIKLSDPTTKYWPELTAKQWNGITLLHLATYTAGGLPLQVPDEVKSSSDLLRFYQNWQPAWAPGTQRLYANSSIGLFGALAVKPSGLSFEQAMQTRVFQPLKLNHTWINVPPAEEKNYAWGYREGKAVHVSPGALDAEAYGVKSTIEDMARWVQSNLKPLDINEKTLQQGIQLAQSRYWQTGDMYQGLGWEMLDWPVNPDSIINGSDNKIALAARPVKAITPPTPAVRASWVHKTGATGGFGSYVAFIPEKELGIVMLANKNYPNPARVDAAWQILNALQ
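AmpC (5.3 nM in the dispensed reagent) in 20 mM phosphate pH 7.0 with 0.01% (detergent screen) or 0.0001% Triton X-100 was preincubated with compounds for 15 min at room temperature. Nitrocefin was then added from an 800 uM solution, and hydrolysis was followed at 480 nm.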
SARS PLP yeast = qHTS of Yeast-based Assay for SARS-CoV PLP | Potency, µM (top dose mostly 32.9 µM), for the others: at the top dose activity, positive = growth rescue, usual class: activators | hit rate 0.19% among 330,000 | S. cerevisiae expressing SARS-CoV PLpro, growth rescue; calls by dose curve; also: 0% is about no effect; nearly all actives have a fitted effect of over 55% in size
AmpC inh no detg = qHTS Inhibitors of AmpC Beta-Lactamase (assay without detergent) | Potency, µM (top dose mostly 57.1 µM), without a hit: at the top dose activity change, negative = inhibition, hits mostly inhibitors | hit rate 0.52% among 330,000 | AmpC nitrocefin hydrolysis, absorbance 480 nm, 0.0001% Triton | P00811 | AID 485341, 2010;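 also: plate controls were no compound for no effect and no enzyme for full effect; nearly all actives have a fitted effect of over 20% in size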
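AmpC (5.3 nM in the dispensed reagent) in 20 mM phosphate pH 7.0 with 0.01% (detergent screen) or 0.0001% Triton X-100 was preincubated with compounds for 15 min at room temperature. Nitrocefin was then added from an 800 uM solution, and hydrolysis was followed at 480 nm.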
Sm TGR inh = qHTS Assay for the Inhibitors of Schistosoma Mansoni Peroxiredoxins; purified TGR, DTNB reduction, TNB absorbance 405 nm; Schistosoma mansoni thioredoxin glutathione reductase (TGR), Q962Y6; hit rate 3% among 360,000; Potency, µM (titrated, usually from 114 µM), inactives show top-dose activity change, negative = inhibition, usual class: inhibitors; also: % is scaled to controls: 0 for no effect and ±100 for the full control effect; nearly all actives have a fitted effect of over 60% in size
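TGR 20 nM + NADPH 100 uM (dispensed conc.), cpd preinc 15 min RT; start with NADPH (500 uM addition) then DTNB (15 mM addition). Kinetic TNB absorbance, 405 nm filter. Four-parameter Hill fit across titration.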
Pf growth 48h = Primary qHTS for delayed death inhibitors of the malarial parasite plastid, 48 hour incubation. AID 504832, 2011. Potency, µM (highest dose often 28.7 µM), for the others: at the highest dose activity change, negative = inhibition, actives largely listed as inhibitors. P. falciparum luciferase growth in erythrocytes, 48 h. hit rate 5.9% among 310,000; also: % is scaled to controls: 0 for no effect and ±100 for the full control effect
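Here the parasites carry a stable luciferase gene and grow inside erythrocytes in Albumax-based RPMI medium with compound for one erythrocytic cycle. Activity is scored as loss of luminescent signal.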
Pf growth 96h = Primary qHTS for delayed death inhibitors of the malarial parasite plastid, 96 hour incubation. P. falciparum luciferase reporter growth, 96 h. Potency, µM (top dose mostly 28.7 µM), for inactives: top-dose activity change, negative = inhibition, most hits filed as inhibitors. hit rate 6.9% among 320,000; also: % is scaled to controls: 0 for no effect and ±100 for the full control effect
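Two parasite generations (96 h, 37 C, 5% CO2) of compound exposure in infected erythrocytes (0.05% parasitemia, 2% hematocrit). Luciferase-reporter P. falciparum; decreased luminescence indicates inhibited growth, aimed at apicoplast-acting delayed death.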
Starred values were filed as active, the others as inactive; ? = inconclusive; . = not tested or not shown; [ ] = dose if it differs, or a comment. Unless noted, calls follow the shape of the dose curve; as a rule, active = well fitted curve in the direction sought with a large enough effect; inconclusive = small, poorly fitted or top-dose-only effect, or another doubt; inactive = no such curve, though single readings can be large; an effect the other way counts as inactive or inconclusive. Potency is read from the fitted curve at half-maximal effect.

SMILES | AmpC inh detg | SARS PLP yeast | AmpC inh no detg | Sm TGR inh | Pf growth 48h | Pf growth 96h
COc1ccccc1Oc1ccc(S(=O)(=O)NCc2ccccn2)cc1 | ? | 7.5% | -11.2% | -12.7% | 2.4% | 10.4µM*
Cc1ccc(Cc2nc3ccccc3nc2SCC(=O)Nc2ccc3c(c2)OCO3)cc1 | 18.9% | . | . | 4.0% | . | .
Cc1ccc(C)c(NC(=S)N/N=C2\CCc3ccccc32)c1 | -2.4% | 7.8% | -45.0% | -5.6% | 51.4% | 5.22µM*
COc1ccc(OC)c(/C=N/NC(=O)c2ccc(Cn3cc([N+](=O)[O-])cn3)o2)c1 | ? | -13.8% | 39.8µM* | 3.3% | 25.8% | 5.8%
CC(C)Oc1ccc(C(CC(=O)NCCCN(C)C)c2ccc(F)cc2)cc1 (configuration not stated) | 2.2% | 15.9% | 34.6% | -0.7% | ? | 11.7µM*
COc1ccc(N(C(=O)Cn2nnc3ccccc32)C(C(=O)NCc2ccco2)c2ccc(C)o2)cc1 (configuration not stated) | ? | 4.0% | -25.1% | ? | ? | ?
Cn1c(=O)n(CCc2ccccc2)c(=O)c2c1nc1n2CCN1Cc1ccco1 | -2.8% | -1.6% | 77.4% | -21.6% | 8.28µM* | 5.22µM*
CCc1ccc2nc3nc(C)cc(C)c3c(N)c2c1 | -1.2% | -1.5% | -8.1% | 2.8% | ? | 1.65µM*
CC(/C=N/NC(=O)c1cc(-c2cccnc2)nc2c1c(C)nn2-c1ccccc1)=C\c1ccccc1 | 0.3% | 0.3% | -17.0% | -3.2% | ? | 2.94µM*
O=C(Nc1ccccc1)N(Cc1cccs1)c1ccc(F)cc1 | -0.2% | . | . | 1.3% | . | .
C#CC[N+]1(CC#Cc2cccc(C)c2)CCCCC1 | 7.1% | -0.3% | -15.5% | -4.4% | 1.47µM* | -12.1%
O=C(OCC(=O)N1CCC(Cc2ccccc2)CC1)c1ccc(CO)cc1 | ? | -0.1% | 22.1% | -19.5% | ? | ?
O=C(NCc1ccc2c(c1)OCO2)C12CN(Cc3ccccc3)CC1C(c1cccc([N+](=O)[O-])c1)=NO2 (configuration not stated) | 6.2% | -0.6% | -35.8% | -4.0% | 9.28µM* | ?
CCc1cccc(NC(=O)CSc2ncc3c(n2)-c2ccccc2N(Cc2ccccc2C)S3(=O)=O)c1 | 4.7% | . | . | 26.2% | . | .
Cc1ccc(-n2ncc3c2CC(C)(C)CC3NC(=O)CCn2cncn2)cc1 (configuration not stated) | -4.6% | -3.8% | 64.0% | 0.0% | -6.1% | 10.4µM*
COc1ccc(CCN(C)C(=O)CSc2nnnn2C)cc1OC | 4.9% | 1.7% | -9.8% | -5.7% | 27.3% | 10.4µM*
CCN(Cc1ccc(C#CCCO)cc1)CC1CCCN(CCc2cccc(F)c2)C1 (configuration not stated) | 1.6% | 4.5% | 54.3% | 11.3% | 4.65µM* | -22.0%
CC1CCCCN1CCNS(=O)(=O)c1ccc2c(c1)oc(=O)n2C (configuration not stated) | -4.7% | -0.7% | -31.7% | 0.7% | 22.8% | ?
Cc1cc(NS(=O)(=O)c2ccccc2)cc(Cl)c1O | -6.2% | 1.5% | -43.4% | ? | -11.3% | ?
CCOC(=O)C1CCCN(c2c(Nc3ccc(OCC)cc3)c(=O)c2=O)C1 (configuration not stated) | ? | 4.3% | -8.0% | -9.2% | . | 0.0%
CN(C)S(=O)(=O)c1ccc(C(=O)NCCSc2c(-c3ccc(Br)cc3)[nH]c3ccccc23)cc1 | 5.6% | . | . | 6.2% | . | .
O=S(=O)(c1ccc(C2CCCCC2)cc1)N1CCN(c2cc(Cl)ccc2Cl)CC1 | -1.9% | . | . | -0.1% | . | .
NC(=O)c1ccc(Cc2ncc(C(F)(F)F)cc2Cl)s1 | -3.7% | 0.2% | -3.7% | -9.5% | -22.3% | 5.22µM*
O=C(O)C1CSCN1S(=O)(=O)c1cccc2nsnc12 (configuration not stated) | -1.5% | 0.2% | -3.9% | 44.7µM* | 5.3% | 1.6%
O=C(Cn1cnc2onc(-c3ccc(F)cc3)c2c1=O)N1CCN(c2ccccc2F)CC1 | -0.8% | . | . | 8.0% | . | .
SMILES | AmpC inh detg | SARS PLP yeast | AmpC inh no detg | Sm TGR inh | Pf growth 48h | Pf growth 96h
CC(C)(C)C(=O)N1CCN(c2ccc([N+](=O)[O-])c(-n3nc(-c4ccccc4)c4ccccc4c3=O)c2)CC1 | 2.4% | 1.2% | 89.9% | -1.1% | 5.22µM* | 9.28µM*
CC1CCN(S(=O)(=O)c2ccc3c(c2)N(CC(=O)NCCN(C)C)C(=O)CO3)CC1 | 11.6% | . | . | 0.3% | . | .
CN(Cc1ccccc1O)CC1CCCN(CCc2ccc(Cl)cc2)C1 (configuration not stated) | -5.5% | 1.9% | 16.5% | 2.5% | 10.4µM* | -14.3%
CN(C)c1ccc(-c2cccc(C3CC=CC4C3C(=O)N(Cc3ccccc3)C4c3ccc4ccccc4c3)c2)cc1 (configuration not stated) | -9.3% | 2.4% | -34.1% | -26.9% | 9.28µM* | ?
COc1ccc(Cn2c(C3CC3)nc3ccc(NC(=O)c4ccco4)cc3c2=O)cc1 | ? | 6.0% | 21.9% | -30.7% | 2.94µM* | 2.08µM*
Cc1ccc(N2CC(C(=O)NCc3nnnn3-c3ccc(C)c(C)c3)CC2=O)cc1C (configuration not stated) | 26.0% | . | . | 3.6% | . | .
O=C(O)C1CCN(S(=O)(=O)c2cccc3nsnc23)CC1 | -0.2% | -3.2% | -28.7% | 10.2% | 28.8% | ?
CCN(CC)CCNC(=S)Nc1ccc2nc(N3CCN(CC)CC3)cc(C)c2c1 | 1.1% | 1.2% | -18.5% | -12.1% | 11.7µM* | -15.7%
Cc1c(Cl)cccc1NC(=O)c1ccc2c(c1)CCN2S(=O)(=O)c1ccccc1 | 16.1% | . | . | 0.8% | . | .
O=C(NCCc1ccccc1)C1CCC(CNc2c(N3CCCCC3)c(=O)c2=O)CC1 (configuration not stated) | ? | 3.0% | -4.4% | -14.9% | -21.2% | 11.7µM*
CCOC(=O)Cn1c(=O)oc2cc(S(=O)(=O)NCCC(C)C)ccc21 | -11.6% | 3.4% | 0.8% | -3.7% | . | ?
O=C(CCNS(=O)(=O)c1cccc2nsnc12)NC1CCCc2ccccc21 (configuration not stated) | 0.3% | -7.0% | -23.5% | 2.1% | 7.6% | ?
Cc1ccc(C(=O)CC(=O)c2ccc(C)cc2O)cc1 | -9.4% | -2.4% | -39.5% | -23.3% | -61.5% | 7.38µM*

Screens deposited in PubChem by National Center for Advancing Translational Sciences (NCATS).
